Where “and” joins values, the source holds several entries; their conditions need not be identical. Equal values may be shown once. Calls of active or inactive are those of the source. Unless noted, no rule for the calls is given here.

Experiment [1] is described as follows: compounds binding Alexa647 anti-His antibody – biochemical, small-molecule microarray, 635 nm fluorescence, artefact control for SMM control protein annotation, primary screen (AID 1128).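 Also: score merges feature fluorescence with signal-to-noise for each printed compound spot.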 The following applies: higher = more signal.
Experiment [2] has as its system Human papillomavirus type 1a E7 protein (residues 1-88). The experiment in a line: HPV1a E7 small-molecule binders, primary screen, biochemical, small-molecule microarray, residues 1-88, 635 nm (AID 1129). The following applies: small-molecule microarray binding, fluorescence 635 nm; higher = more signal.
The target in experiment [3] is Focal adhesion kinase 1 (Homo sapiens) (UniProt Q05397). As to the kind of experiment: PTK2 protein binding on printed compound slides – biochemical, small-molecule microarray, 635/667 nm fluorescence, BSA, DTT, primary screen (AID 1130).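 Also: composite of spot emission at 667 nm and signal to noise over triplicate slides.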 The following applies: 635 nm fluorescence, higher = more signal.
Chain of Focal adhesion kinase 1 (Homo sapiens) (Q05397 whole entry, looked up): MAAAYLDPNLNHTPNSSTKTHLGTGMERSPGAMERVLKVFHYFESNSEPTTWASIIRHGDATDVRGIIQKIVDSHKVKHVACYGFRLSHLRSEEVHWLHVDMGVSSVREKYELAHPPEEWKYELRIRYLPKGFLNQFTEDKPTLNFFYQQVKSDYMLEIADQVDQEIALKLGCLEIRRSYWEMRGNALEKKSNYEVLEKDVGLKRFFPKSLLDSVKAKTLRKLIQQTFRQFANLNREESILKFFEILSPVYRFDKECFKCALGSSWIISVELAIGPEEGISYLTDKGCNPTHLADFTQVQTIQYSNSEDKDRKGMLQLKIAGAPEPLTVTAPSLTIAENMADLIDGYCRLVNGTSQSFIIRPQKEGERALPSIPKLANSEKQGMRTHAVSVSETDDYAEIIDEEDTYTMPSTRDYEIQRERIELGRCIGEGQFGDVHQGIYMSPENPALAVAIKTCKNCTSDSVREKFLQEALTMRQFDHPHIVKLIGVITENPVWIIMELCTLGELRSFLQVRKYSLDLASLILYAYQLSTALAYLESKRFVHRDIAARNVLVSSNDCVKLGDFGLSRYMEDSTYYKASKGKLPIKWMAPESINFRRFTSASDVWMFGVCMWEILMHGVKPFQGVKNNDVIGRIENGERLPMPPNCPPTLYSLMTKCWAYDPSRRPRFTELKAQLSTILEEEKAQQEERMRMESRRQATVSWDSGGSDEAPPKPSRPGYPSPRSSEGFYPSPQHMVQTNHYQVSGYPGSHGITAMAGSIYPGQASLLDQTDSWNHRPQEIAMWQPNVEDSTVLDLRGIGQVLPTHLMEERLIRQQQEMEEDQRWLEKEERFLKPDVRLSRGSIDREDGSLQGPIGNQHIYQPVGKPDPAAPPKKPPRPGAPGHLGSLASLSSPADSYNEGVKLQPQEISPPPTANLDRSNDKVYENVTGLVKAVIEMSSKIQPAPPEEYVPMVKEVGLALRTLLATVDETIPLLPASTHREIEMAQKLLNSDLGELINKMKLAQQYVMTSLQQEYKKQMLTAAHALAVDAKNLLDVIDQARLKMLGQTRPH
Experiment [4] concerns Fibrinogen (Alexa647-labelled). As to the kind of experiment: Alexa647-fibrinogen binding to printed small molecules – biochemical, small-molecule microarray, 635/667 nm fluorescence, artefact control for SMM control-protein annotation, profiling panel (AID 1131).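 Also: z-score merges 667 nm fluorescence with per-spot signal-to-noise over triplicate slides.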 The following applies: fibrinogen-A647 binding fluorescence, higher = more signal.
The target in experiment [5] is Follistatin (Homo sapiens) (UniProt P19883). As to the kind of experiment: FST protein binding to printed compounds – biochemical, small-molecule microarray, 635/667 nm fluorescence, primary screen (AID 1132). To be noted: 635 nm fluorescence, higher = more signal.
Chain of Follistatin (Homo sapiens) (P19883 whole entry, looked up): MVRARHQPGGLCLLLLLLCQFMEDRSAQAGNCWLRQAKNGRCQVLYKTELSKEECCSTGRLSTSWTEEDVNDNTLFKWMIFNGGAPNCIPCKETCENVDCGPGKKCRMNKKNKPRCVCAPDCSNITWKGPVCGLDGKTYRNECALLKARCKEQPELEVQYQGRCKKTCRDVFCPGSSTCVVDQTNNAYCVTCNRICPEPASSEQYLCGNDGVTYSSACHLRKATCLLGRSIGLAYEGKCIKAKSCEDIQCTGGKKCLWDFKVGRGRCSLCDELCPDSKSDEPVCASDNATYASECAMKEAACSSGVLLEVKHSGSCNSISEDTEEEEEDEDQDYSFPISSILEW
The target of experiment [6] is Fibroblast growth factor 2 (Homo sapiens) (UniProt P09038). As to the kind of experiment: basic fibroblast growth factor binding to printed compounds – biochemical, small-molecule microarray, 635/667 nm fluorescence, primary screen (AID 1133). To be noted: FGF2, fluorescence 635/667, higher = more signal.
Chain of Fibroblast growth factor 2 (Homo sapiens) (P09038 whole entry, looked up): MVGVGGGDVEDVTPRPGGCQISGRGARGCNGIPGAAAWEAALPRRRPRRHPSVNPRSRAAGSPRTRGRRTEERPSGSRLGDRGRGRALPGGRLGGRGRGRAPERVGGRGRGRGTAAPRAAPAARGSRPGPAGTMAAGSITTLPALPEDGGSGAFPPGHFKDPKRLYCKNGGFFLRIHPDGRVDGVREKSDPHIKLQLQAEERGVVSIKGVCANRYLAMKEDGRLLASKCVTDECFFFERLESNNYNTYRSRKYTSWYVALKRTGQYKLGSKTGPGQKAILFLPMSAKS
The nature of experiment [7]: JC-1 mitochondrial potential readout, lung cancer cells – cell-based, A549, JC-1 fluorescence, basal, 24 h, 100 nL, profiling panel (AID 1138).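 Also: A549 lung adenocarcinoma cells under basal conditions with no added stimulus; test concentration not given here.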 To be noted: higher = more signal.
A further experiment relates to Lefty1. As to the kind of experiment: Lefty1 protein binding to printed compounds – biochemical, small-molecule microarray, 635/667 nm fluorescence, primary screen (AID 1139). To be noted: fluorescence 635/667, higher = more signal.
The test system of experiment [8] is wheat germ agglutinin (Triticum aestivum), Alexa647-labelled. The experiment in a line: Alexa647-WGA lectin binding to printed small molecules – biochemical, small-molecule microarray, 635/667 nm fluorescence, artefact control for SMM control-protein annotation, profiling panel (AID 1140).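 Also: score merges 667 nm feature emission with signal to noise over triplicate slides.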 To be noted: WGA-A647 binding, 635 nm fluorescence, higher = more signal.

The target in experiment [9] is Luciferin 4-monooxygenase (Photinus pyralis) (UniProt P08659). As to the kind of experiment: inhibition of purified Photinus pyralis luciferase – biochemical, luminescence, purified enzyme, 2006 set, primary screen (AID 1141).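 Also: cell-free assay with purified firefly luciferase at 100 ng per well in PBS; test concentration not given here.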 To be noted: purified firefly luciferase, SteadyGlo luminescence, 30 min; higher = more signal, called active from +8 up or from −8 down.
Chain of Luciferin 4-monooxygenase (Photinus pyralis) (P08659 whole entry, looked up): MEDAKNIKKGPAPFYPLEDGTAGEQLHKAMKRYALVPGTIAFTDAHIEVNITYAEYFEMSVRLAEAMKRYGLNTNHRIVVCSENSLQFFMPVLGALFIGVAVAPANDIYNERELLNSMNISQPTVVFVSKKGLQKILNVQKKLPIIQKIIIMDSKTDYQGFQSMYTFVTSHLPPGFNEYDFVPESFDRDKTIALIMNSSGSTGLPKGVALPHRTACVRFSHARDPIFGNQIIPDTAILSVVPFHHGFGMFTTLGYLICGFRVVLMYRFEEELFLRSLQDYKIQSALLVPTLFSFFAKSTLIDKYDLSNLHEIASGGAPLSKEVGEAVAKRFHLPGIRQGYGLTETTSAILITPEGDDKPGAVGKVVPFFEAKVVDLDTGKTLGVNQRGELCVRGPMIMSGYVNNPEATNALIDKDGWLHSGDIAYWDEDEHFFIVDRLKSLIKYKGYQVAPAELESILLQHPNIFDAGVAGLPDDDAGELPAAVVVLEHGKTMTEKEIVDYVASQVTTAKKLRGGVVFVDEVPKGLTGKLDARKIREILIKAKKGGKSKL
Experiment [10] concerns Wnt5a (protein binding on small-molecule microarray). As to the kind of experiment: small molecules binding Wnt5a protein – biophysical, small-molecule microarray, 635/667 nm fluorescence, primary screen (AID 1142).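 Also: fluorescence read at 667 nm with signal to noise per printed feature.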 The following applies: 635 nm fluorescence, higher = more signal.
Experiment [11] can be described thus: ATP-based viability of Huh7 replicon cells – cell-based, CellTiter-Glo luminescence, basal, 48 h, cytotoxicity control for HCV replication inhibitor project, primary screen (AID 1143).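 Also: Huh7 hepatoma cells carrying a hepatitis C replication reporter with no stimulus; test concentration not given here.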 To be noted: higher = more signal, called active from +8 up or from −8 down.
Experiment [12] can be described thus: Pseudomonas biofilm growth suppression – PAO1 strain, BacTiter-Glo luminescence, LB-PBS, primary screen (AID 1144). To be noted: P. aeruginosa PAO1 biofilm, 12 h, higher = more signal.
A short description of experiment [13]: basal CRE-LacZ reporter activity in PC12 – cell-based, unstimulated, primary screen (AID 1145). To be noted: no forskolin, luminescence, 4.5 h, higher = more signal, called active from +8 up or from −8 down.
The nature of experiment [14]: forskolin-driven CRE-LacZ activity in PC12 – cell-based, CRE-LacZ reporter, forskolin-stimulated, primary screen (AID 1146).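 Also: PC12 cells with 6xCRE LacZ reporter stimulated by forskolin 10 µM; beta-galactosidase reporter signal reflecting CREB driven transcription.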 To be noted: luminescence, 4.5 h, higher = more signal, called active from +8 up or from −8 down.
The target in experiment [15] is Streptavidin (Streptomyces avidinii) (UniProt P22629). The experiment in a line: compounds binding control protein streptavidin – biophysical, small-molecule microarray, 635/667 nm fluorescence, artefact control for SMM compound annotation, primary screen (AID 1147).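 Also: signal reflects streptavidin binding to arrayed compounds as a control protein.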 The following applies: higher = more signal.
Chain of Streptavidin (Streptomyces avidinii) (P22629 whole entry, looked up): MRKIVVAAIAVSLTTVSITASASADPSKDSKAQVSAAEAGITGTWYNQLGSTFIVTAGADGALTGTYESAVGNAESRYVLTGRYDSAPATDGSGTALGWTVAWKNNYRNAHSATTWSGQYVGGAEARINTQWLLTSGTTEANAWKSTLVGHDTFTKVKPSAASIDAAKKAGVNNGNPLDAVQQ
Experiment [16] in a line: probe aInhba binding on compound microarray – biochemical, small-molecule microarray, 635/667 nm fluorescence, primary screen (AID 1148).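 Also: score merges 667nm spot fluorescence with signal-to-noise for antibody binding to printed compounds.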 The following applies: higher = more signal.
The target in experiment [17] is Torsin-1A (Homo sapiens) (UniProt O14656). The experiment in a line: TOR1A wild-type binding on microarray – cell lysate, small-molecule microarray, lysate, 635/667 nm, primary screen (AID 1149). To be noted: COS7 hTOR1A-WT lysate, 635 nm fluorescence, higher = more signal.
Chain of Torsin-1A (Homo sapiens) (O14656 whole entry, looked up): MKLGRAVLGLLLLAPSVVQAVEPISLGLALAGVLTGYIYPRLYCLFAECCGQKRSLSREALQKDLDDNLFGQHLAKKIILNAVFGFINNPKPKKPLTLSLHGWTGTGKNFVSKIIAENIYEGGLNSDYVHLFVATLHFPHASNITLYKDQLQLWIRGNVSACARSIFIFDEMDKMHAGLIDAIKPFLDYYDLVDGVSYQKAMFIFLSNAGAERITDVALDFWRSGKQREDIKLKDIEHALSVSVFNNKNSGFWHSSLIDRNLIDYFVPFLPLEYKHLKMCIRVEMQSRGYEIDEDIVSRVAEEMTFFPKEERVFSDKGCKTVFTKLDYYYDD
The target is the same in experiment [18]. The experiment in a line: torsin A mutant lysate binding on microarrays – cell lysate, small-molecule microarray, COS7 lysate, 635/667 nm fluorescence, primary screen (AID 1150).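 Also: score pools 667 nm emission and signal to noise measuring lysate protein binding.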 To be noted: COS7 hTOR1A mutant lysate, 635 nm fluorescence, higher = more signal.
The test system of experiment [19] is Sonic hedgehog protein (Shh). The experiment in a line: Sonic hedgehog microarray binding compounds – biochemical, small-molecule microarray, 635/667 nm fluorescence, primary screen (AID 1151).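 Also: Shh protein binding to compounds spotted on small-molecule microarray slides; score combines spot fluorescence intensity with signal-to-noise across triplicate slides.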 To be noted: 635 nm fluorescence, higher = more signal.

On to `C[N+](C)(C)CCCCNC(=O)[C@H]1C[C@H]2C(=O)N[C@@H](CCCC[N+](C)(C)C)C(=O)N2[C@H]1c1ccc(O)cc1`, for which the composite z-score is 2.99 and 3.33 in experiment [1]; 0.395 and -1.59 in experiment [2]; 0.267 and -0.478 in [3]; 0.56 and -1.1 in [4]; 1.57 and 1.45 in experiment [5]; 2.01 and 1.99 in experiment [6]. In addition, the composite z-score is 1.62 and 1.64 with Lefty1; -0.608 and -1.01 in experiment [8]; 0.96 and 0.388 in experiment [10]; 0.16 and -1.27 in [15]; -0.154 and -0.251 in experiment [16]; 2.32 and 1.51 with Torsin-1A (Homo sapiens) [17]. Also, the composite z-score was 0.287 and 0.683 with Torsin-1A (Homo sapiens) [18]; 2.27 and 2.33 in experiment [19]. Besides, the z-score was -0.0637 and -0.967 in experiment [7]; 0.325 (inactive) and 0.332 (inactive) in experiment [9]; 0.171 (inactive) and -2.13 (inactive) in [11]; -0.597 (inactive) and -1.3 (inactive) in experiment [12]; -0.541 (inactive) and 0.679 (inactive) in experiment [13]; 0.485 (inactive) and -0.16 (inactive) in experiment [14].

For `C=CCN(C(=O)C(c1cccs1)N(CCOCCO)C(=O)/C=C\C(=O)O)c1ccc(OC)cc1` (stereo not given), the composite z-score is -0.542 and -1.89 in [1]; -0.923 and -1.57 in experiment [2]; -0.303 and -0.67 in experiment [3]; -0.627 and -1.54 in [4]; -0.745 and -1.07 in experiment [5]; -0.993 and -1.6 in experiment [6]. Also, the composite z-score with Lefty1 is -0.208 and -1.45; in experiment [8] it was -0.628 and -2.28; in [10], -0.459 and -0.385; in experiment [15], -1.09 and -2.3; in experiment [16], -0.128 and -0.208; with Torsin-1A (Homo sapiens) [17] it was -0.16 and -1.77. Besides, the composite z-score with Torsin-1A (Homo sapiens) [18] was -1.17 and -0.642; in [19], -0.452 and 0.0229. Besides, the z-score is 0.13 and 1 in [7]; 0.286 (inactive) and -2.02 (inactive) in experiment [9]; -0.751 (inactive) and -0.299 (inactive) in experiment [11]; -2.23 (inactive) in experiment [12]; -1.58 (inactive) and -0.749 (inactive) in experiment [13]; -0.418 (inactive) and -1.15 (inactive) in experiment [14].

Turning to `CCOC(=O)[C@@H]1CC=C2CC1C(=O)N1CCC[C@@H]1[C@H]2O[Si](C)(C)C(C)(C)C` (stereo not given in full), the composite z-score was -1.02 and -0.542 in experiment [1]; -0.419 and -0.434 in experiment [2]; -0.758 and -0.489 in [3]; -0.454 and -1.61 in [4]; -0.76 and -0.645 in experiment [5]; -0.424 and -0.469 in [6]. Moreover, the composite z-score is -0.224 and -0.132 in the experiment with Lefty1; -0.992 and -0.976 in experiment [8]; -0.12 and -0.752 in experiment [10]; -0.759 and -2.05 in experiment [15]; 0.027 and -0.319 in experiment [16]; -0.408 and -2.35 with Torsin-1A (Homo sapiens) [17]. The composite z-score is -0.0943 and -2.33 in the experiment with Torsin-1A (Homo sapiens) [18]; -0.085 and -0.0655 in experiment [19]. Also, the z-score in experiment [7] was -0.827 and -0.338; in experiment [9], 0.0411 (inactive) and 0.838 (inactive); in experiment [11], 0.856 (inactive) and -3.46 (inactive); in experiment [12], 0.318 (inactive) and 0.0257 (inactive); in experiment [13] it was -0.692 (inactive) and -1.5 (inactive); in experiment [14], 1.25 (inactive) and -1.04 (inactive).

Turning to `C=CCN(C(=O)C1N(CCOCCO)C(=O)C2C(C(=O)O)C3C=CC21O3)C(C)(C)C` (stereo not given), the composite z-score is -0.673 and -0.976 in experiment [1]; -1.66 and -0.815 in [2]; -0.324 and -0.708 in experiment [3]; -4.25 and -0.473 in [4]; -2.09 and -1.58 in experiment [5]; -1.27 and -2.81 in experiment [6]. Also, the composite z-score with Lefty1 is -1.43 and -1.07; in experiment [8], -0.511 and -0.0854; in [10], -0.908 and -0.886; in experiment [15], -0.875 and -0.873; in experiment [16], -0.179 and -0.319; in the experiment with Torsin-1A (Homo sapiens) [17] it was -1.93 and -2.63. The composite z-score with Torsin-1A (Homo sapiens) [18] was -2.59 and -1.82; in experiment [19] it was -0.783 and -1.34. Besides, the z-score in experiment [7] is -0.147 and -0.774; in experiment [9], -0.352 (inactive) and 0.274 (inactive); in [11], -0.773 (inactive) and -0.325 (inactive); in experiment [12], -0.000915 (inactive) and -1.27 (inactive); in experiment [13], -0.627 (inactive) and 0.0605 (inactive); in experiment [14], -0.581 (inactive) and 0.0532 (inactive).

The record behind these values is PubChem BioAssay.
